# Among all 410,000 compounds or so, about 7,200 (1.8%) were called active. About 7% were inconclusive and are not listed. Calls follow the shape of the dose curve; as a rule, active = well fitted activation curve with a large enough effect; inconclusive = small, poorly fitted or top-dose-only effect, or another doubt; inactive = no such curve, though single readings can be large or run the other way. The full list was thinned out, with actives kept by preference.
# Experiment: qHTS of TDP-43 Inhibitors; also: nearly all actives have a fitted effect of over 50% in size; as to growth rescue (activation): % of control where 0% means no effect
# Conditions: TDP-43 expressing yeast growth rescue, BacTiter-Glo, 24 h; series mostly up to 46.1 µM; growth rescue (activation): at the top concentration
# Procedure, shortened: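 Yeast expressing TDP-43 (pregrown in raffinose, seeded at OD600=0.02 in galactose medium) exposed to compounds 24 hr at 30 deg C. Growth read by BacTiter-Glo luminescence; rescue of toxicity appears as increased signal.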
# Potency is read from the fitted curve at half-maximal effect.
SMILES,growth rescue (activation),Potency
COc1cccc(C(=O)Nc2c3c(nn2-c2cccc(C)c2C)CS(=O)(=O)C3)c1OC,-20.6% (inactive),–
Cc1ccc(S(=O)(=O)c2nc(-c3cccs3)oc2N2CCCCC2)cc1,12.1% (inactive),–
CCOc1ccc(C(=O)/C=C/c2cn(CC(O)CN3CCCCCC3)c3ccccc23)cc1 (centres undefined),6.38% (inactive),–
CCCCC12CN3CC(C)(CN(C1)C3c1ccc(O)c(OC)c1)C2=O (centres undefined),9.06% (inactive),–
O=C(CCc1nc(CN2CCN(S(=O)(=O)c3ccc(Br)cc3)CC2)no1)N1CCCCC1,-11% (inactive),–
CC(C)c1ccc(CC(=O)N2CCC2(C)C(=O)NS(=O)(=O)c2ccc(C(C)(C)C)cc2)cc1 (centres undefined),–,22.4 µM (active)
CCN(CC)CCN(C)C(c1ccnc2ccccc12)c1nnnn1-c1ccc2c(c1)OCCO2 (centres undefined),-2.36% (inactive),–
C=CCOc1ccc(/C=N/NC(=O)C(C)Sc2ccccn2)cc1OCC (centres undefined),15.6% (inactive),–
O=C(NCC(c1ccco1)S(=O)(=O)c1cccs1)c1ccc(F)cc1 (centres undefined),25% (inactive),–
CC(C)Oc1cc(F)ccc1-c1cc(C(=O)Nc2ccc(F)cc2)[nH]n1,10.3% (inactive),–
COC(=O)c1ccc(NC(=O)C23CC4CC(C2)CC(n2cnc(Cl)n2)(C4)C3)cc1,–,25.1 µM (active)
CCOC(=O)c1ccc(CSc2nnc3cc(C)c4ccccc4n23)cc1,–,22.4 µM (active)
CCNC(=O)Cn1nc(C)n2c(cc3c(OC)cccc32)c1=O,18.2% (inactive),–
COc1cc(NC(=O)CSc2ccc(-c3cccnc3)nn2)cc(OC)c1,-17.4% (inactive),–
COc1ccccc1NC(=O)C1=C(C)Nc2nc(SCC(=O)c3ccc(C)cc3)nn2C1c1ccccc1C (centres undefined),10.6% (inactive),–
CC(C)Sc1oc(-c2cccs2)nc1S(=O)(=O)c1ccc(Cl)cc1,3.2% (inactive),–
CCOc1ccc(OCC)c(NS(=O)(=O)c2ccc3[nH]c(=O)ccc3c2)c1,17.4% (inactive),–
CSc1cccc(NC(=O)CSc2ccccc2)c1,–,14.1 µM (active)
CCOC(=O)C1=C(CC)OC(N)=C(C#N)C1c1ccc(F)cc1F (centres undefined),-18.5% (inactive),–
Nc1c(C(=O)O)cnn1-c1ccccc1,-41.8% (inactive),–
O=C(Oc1cccc(C(=S)N2CCOCC2)c1)c1cccc(Cl)c1,–,12.6 µM (active)
CN(C(=O)c1ccccc1)c1nccnc1C#N,-6.6% (inactive),–
Cc1ccccc1C(CC(=O)c1cccs1)C(C#N)C#N (centres undefined),–,17.8 µM (active)
COc1ccc(NC(=O)c2ccc3nc(CCc4ccccc4)oc3c2)c(OC)c1,-6.5% (inactive),–
O=C(CN1CCSc2ccccc21)N1CCN(c2ccccc2)CC1,29.6% (inactive),–
O=C(CSc1ccc(-c2ccc(-n3cccn3)cc2)nn1)Nc1ccc([N+](=O)[O-])cc1,12.4% (inactive),–
CCOc1ccc(N(CC)S(=O)(=O)N2CCCC(C(=O)Nc3ccc(C(C)=O)cc3)C2)cc1 (centres undefined),2.83% (inactive),–
Cc1c(Cl)cccc1-c1ccc(CNCCCSc2nnnn2C)o1,0% [at 9.22 µM] (inactive),–
O=S(=O)(NCCc1ccccc1)c1ccccc1,12.3% (inactive),–
